Test results published in PMC5540273 (PLoS ONE, 2017).

Key:
Conditions in all cases: concentration: 1 μM, replicates: in singlicate; n = 1
PIP5K2C = system: T1, PIP5K2C
T1 construct: gene PIP4K2C

PKAC-alpha = system: T2, PKAC-alpha
T2 construct: gene PRKACA

PKAC-beta = system: T3, PKAC-beta
T3 construct: gene PRKACB

PKMYT1 = system: PKMYT1
PKN1 = system: PKN1
PKN2 = system: PKN2
PLK1 = system: PLK1
PLK2 = system: PLK2
PLK3 = system: PLK3
PLK4 = system: PLK4
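Also: KINOMEscan kinase panel screen.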

Structure (SMILES)	%Inh (PIP5K2C) [%]	%Inh (PKAC-alpha) [%]	%Inh (PKAC-beta) [%]	%Inh (PKMYT1) [%]	%Inh (PKN1) [%]	%Inh (PKN2) [%]	%Inh (PLK1) [%]	%Inh (PLK2) [%]	%Inh (PLK3) [%]	%Inh (PLK4) [%]
CC(C)N1CCC(n2cnc(-c3ccc(F)cc3)c2-c2ccnc(N)n2)CC1 [SB-223132]	62	0	22	0	0	0	0	0	0	0
Fc1cccc(COc2ccc(Nc3ncnc4sc(-c5ccc[nH]5)cc34)cc2Cl)c1 [GW707818]	25	0	0	0	32	1	0	7	19	0
CNc1nccc(-c2c(-c3ccc(F)cc3)ncn2CCCN2CCOCC2)n1 [SB-222516]	0	1	19	0	0	36	41	14	0	0
Cc1cccc(-c2nc(Nc3ccc4[nH]nnc4c3)c3ccccc3n2)n1 [GW867587]	0	0	0	0	0	0	0	0	0	0
Nc1n[nH]c2nnc(-c3ccccc3)cc12 [SB-517389]	7	0	0	0	7	0	0	35	33	9
CCCc1ccc(S(=O)(=O)NC2CCN(c3ccnc(Nc4ccc(OC)cc4)n3)C2)cc1 (stereo not shown) [GSK1379737]	66	0	0	0	0	0	1	0	0	0
Cl.O=S(=O)(c1cccc(F)c1)c1ccc(Nc2ncnc3cc(Br)sc23)cc1Cl [GSK306886]	60	0	0	26	19	0	0	0	0	26
N#Cc1ccc(Oc2ccc(Nc3ncnc4cc[nH]c34)cc2Cl)cc1	0	8	0	19	0	0	4	5	11	21
C[C@H]1CC[C@@H](C(=O)Nc2ccccc2)CN1c1cc(-c2ccc3c(N)n[nH]c3c2)nc(N)n1 [GSK2283293]	15	0	0	0	0	0	0	4	0	0
O=C(Nc1ccccc1)Nc1ccc(Oc2ccc3nccn3n2)cc1	25	0	55	8	6	4	3	0	15	0
CC(=O)Nc1n[nH]c2ncc(-c3ccccc3)cc12 [SB-548492]	0	0	14	0	0	29	1	27	25	8
Fc1cccc(COc2ccc(Nc3ncnc4nn5ccccc5c34)cc2Cl)c1 [GW689066]	32	0	8	0	0	0	0	0	0	0
COc1ccc(Nc2nccc(N3CCC(NC(=O)c4cccc(NC(C)=O)c4)C3)n2)cc1 (stereo not shown) [GSK1379732]	57	0	12	3	0	0	15	6	0	0
CCn1c(-c2ccncc2)nc2cnccc21 [SB-735216]	0	0	3	6	2	20	28	37	16	0
COC(=O)c1cccc(NC(=O)NCCNc2ccnc(Nc3ccc(F)cc3)n2)c1 [GSK1379883]	22	3	0	10	3	0	4	0	0	0
CSc1nn2c(=O)cc(N3CCOCC3)nc2n1Cc1cccc(Cl)c1Cl [GSK2347225]	7	24	12	0	5	0	55	0	5	13
CS(=O)(=O)CCNCc1nc(-c2ccc3ncnc(Nc4ccc(OCc5cccc(F)c5)c(Cl)c4)c3c2)cs1.Cl [GW583340]	24	0	0	0	0	0	0	0	0	3

Structure (SMILES)	%Inh (PIP5K2C) [%]	%Inh (PKAC-alpha) [%]	%Inh (PKAC-beta) [%]	%Inh (PKMYT1) [%]	%Inh (PKN1) [%]	%Inh (PKN2) [%]	%Inh (PLK1) [%]	%Inh (PLK2) [%]	%Inh (PLK3) [%]	%Inh (PLK4) [%]
FC(F)(F)c1cc(Nc2nccc(-c3c(-c4ccc(Cl)cc4)nn4ncccc34)n2)ccc1Cl [GW829351]	0	0	0	0	0	0	0	0	3	7
Cn1ccc2ncnc(Nc3ccc(Oc4cccc(Cl)c4)c(Cl)c3)c21	22	4	0	0	0	0	0	30	24	26
CS(=O)(=O)CCNCc1ccc(-c2ccc3ncnc(Nc4ccc(OCc5ccccc5)c(Cl)c4)c3c2)o1.Cl [GW574783]	29	4	16	0	12	8	6	0	0	0
Nc1nc(-c2ccc3c(N)n[nH]c3c2)cc(N2CCCCC2)n1 [GSK2228768]	0	56	0	13	18	0	0	0	0	0
Cl.c1ccc(Cn2ncc3cc(Nc4ncnc5ccccc45)ccc32)cc1 [GW273749]	0	0	0	0	13	0	2	0	2	0
CC(C)(C)OC(=O)NC1CCCN(c2cc(-c3ccc4c(N)n[nH]c4c3)nc(N)n2)C1 (stereo not shown) [GSK2286096]	0	0	0	0	0	0	16	0	0	10
Fc1cccc(COc2ccc(Nc3ncnc4cc[nH]c34)cc2Cl)c1	5	25	1	10	0	0	23	23	23	27
Cl.c1ccc(Cn2ccc3cc(Nc4ncnc5ccccc45)ccc32)cc1 [GW275568]	25	18	0	0	26	0	4	0	0	5
COc1ccc(-c2oc3ncnc(N)c3c2-c2ccc(OC)cc2)cc1 [SB-589132]	63	0	0	0	0	0	3	0	0	0
CCC(CC)(CC)n1cnc2c(N)ncnc21 [SKF-97620]	0	11	14	2	0	0	45	32	21	7
Cc1ccc(C)c(NC(=O)NCCNc2ccnc(Nc3ccc(F)cc3)n2)c1 [GSK1379878]	25	0	0	0	0	0	4	0	0	0
COc1cc2c(Nc3cccc(NC(=O)c4ccccc4)c3)ncnc2cc1OCCCN1CCOCC1 [GSK223810]	0	100	0	7	8	0	0	3	0	17
Nc1nc(-c2ccccn2)c(-c2ccnc3ccccc23)s1 [GW548057]	57	0	4	0	0	9	0	0	0	14
CN1c2ccc(-c3ccc(C(=O)NCCO)cc3)cc2-c2[nH]ncc2S1(=O)=O	76	33	55	16	0	30	21	17	0	25
c1ccc(-c2ccc3c(-c4ccnc(Nc5ccc6c(c5)OCCO6)n4)cnn3n2)cc1 [GW818941]	36	0	28	3	65	0	9	0	0	0
CSc1ccc(NC2=C(c3ccccc3Cl)C(=O)NC2=O)cc1 [SB-342411]	0	74	0	25	36	0	8	0	0	13
COC(=O)c1c(-c2ccccc2)c2cc(Cl)ccc2c(=O)n1Cc1ccc(S(C)(=O)=O)cc1	0	5	0	1	0	0	0	6	9	26
